Results on 49 molecules are retold here after PubChem BioAssay AID2685 (National Center for Advancing Translational Sciences (NCATS), 2010).

The structures appear in SMILES notation. Among all 320,000 compounds or so, about 2,100 (0.66%) were called active. Inconclusive results (about 53%) are left out. The call rests on the fitted dose curve; in most records, active means well fitted inhibition curve with a large enough effect in the signal ratio, with a control signal flat (not every such curve was filed as active); inconclusive means small, poorly fitted or top-dose-only effect, or effect the other way, or a change in a side signal; inactive means flat fitted curve, though single readings scatter; the % refers to the signal ratio. Many of the other results were omitted from the sample, so actives are more common in it than they were.
Potency means the concentration at half of the fitted maximal effect.

This assay is described as follows: qHTS Assay for Lipid Storage Modulators in Drosophila S3 Cells.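 On cell number change: cells counted by Cell Tracker Red CMTPX staining in the red channel.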 The conditions noted are these: BODIPY lipid droplet fluorescence, 18-24 h, cells fed with added oleic acid; cell number change: measured here: cell count max response; series mostly up to 46.1 µM. The procedure, abridged:
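Drosophila S3 cells loaded with oleic acid (400 uM, as added) and compounds at several concentrations; lipid droplets imaged by 488-nm laser-scanning cytometry, 500–530 nm intensity and object ratio to cell channel. Percent activity normalized to 20 uM Triacsin C.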
(In general: In qHTS, concentration-response curves come from the screen itself.)
As to `CCc1[nH]nc(C(=O)N2CCCC(Nc3cccc(F)c3)C2)c1C` (stereo not drawn), the Potency entry is “inactive” and the cell number change was 0.697%.
Consider `Cc1c(CNCCc2ccc(Cl)cc2)c(C(=O)O)c(C)n1Cc1ccccc1`, for which the Potency entry is “inactive”.
Regarding `O=C(O)CCC(=O)Nc1ccc(N=Nc2ccccc2)cc1`, the Potency entry is “inactive” and the cell number change stood at -12.6%.
In the case of `COc1cccc(-c2cc(C(=O)Nc3ccc4c(c3)OCCO4)c3ccccc3n2)c1`, the Potency result is “inactive”.
Consider `CCC1CN(C(=O)N2CCC(C(=O)NCCc3ccc(OC)c(OC)c3)CC2)c2ccccc2O1` (stereo not drawn), for which the Potency entry is “inactive” and the cell number change came to 5.9%.
Take `Cn1c(C(=O)NCC2CCCO2)cc2oc3ccccc3c21` (stereo not drawn): the Potency was 0.58 µM (active) and the cell number change was -14.1%.
With `O=C(COC(=O)c1ccc[nH]c1=O)NC1CCCc2ccccc21` (stereo not drawn), the Potency entry was “inactive” and the cell number change is 6.05%.
For `COc1ccc(S(=O)(=O)N2CCC(C(=O)N[C@@H](C)C(=O)NCc3ccc(F)cc3)CC2)cc1` the same measures were “inactive” and 13.5%.
In the case of `O=C(CCc1ccccc1)NC(NC(=S)Nc1ccc(Br)cc1)C(Cl)(Cl)Cl` (stereo not drawn), the Potency result was “inactive” and the cell number change stood at -27.3%.
As for `CCc1nn(C(CC)C(=O)NCc2cccs2)c(=O)c2cc3occc3n12` (stereo not drawn), the Potency entry is “inactive” and the cell number change is -4.96%.
For `O=S(=O)(c1cccs1)N1CCC(Cc2ccccc2)CC1` the same measures were “inactive” and -12%.
For `COc1ccc(C(CCN(Cc2ccc(OC)c(OC)c2)C(C)=O)C(C)C)cc1` (stereo not drawn) the same measures were 0.82 µM (active) and -13.5%.
Consider `CCN1C(=O)[C@H]2[C@@H](c3ccc(-c4ccc(OC)cc4)cc3)N[C@@](CC(C)C)(C(=O)OC)[C@H]2C1=O`, for which the Potency entry is “inactive” and the cell number change is 12.8%.
With `Cc1onc(-c2ccccc2Cl)c1C(=O)Nc1ccccc1`, the Potency entry was “inactive” and the cell number change was 6.9%.
For `O=S(=O)(/N=C(\c1ccccc1F)N1CCCCC1)c1ccccc1` the same measures were “inactive” and -0.464%.
Take `CCCCOc1ccc(NS(=O)(=O)c2ccc(-n3cnnn3)cc2)cc1`: the Potency result is “inactive” and the cell number change came out at -4.72%.
With `Cc1ccc(S(=O)(=O)c2cc3c(=O)n4cc(C)ccc4nc3n(CC3CCCO3)c2=N)cc1` (stereo not drawn), the Potency entry is “inactive” and the cell number change is -5.73%.
For `Oc1ccc(-c2csc(-c3cccnc3)n2)cc1O` the same measures were “inactive” and -16.9%.
On to `CC(C)C(=O)Nc1nc(-c2ccc(S(=O)(=O)N3CCOCC3)cc2)cs1`, for which the Potency is 5.17 µM (active) and the cell number change was -31.7%.
As to `O=C(O)c1c(-n2cccc2)sc2c1CCCC2`, the Potency entry was “inactive” and the cell number change was 1.31%.
`CSc1nsc(SCC(=O)Nc2ccc(C(N)=O)cc2)n1`: the Potency is 6.51 µM (active) and the cell number change is 8.7%.
For `O=C(NCCc1ccccc1)C1CCCN(C(=O)Nc2ccc(F)cc2)C1` (stereo not drawn) the same measures were “inactive” and 16.8%.
For `CCOC(=O)Cc1csc(NC(=S)NC(=O)c2cc(OC)c(OC)c(OC)c2)n1` the same measures were “inactive” and -1.2%.
Consider `CCCc1cc(=O)n2[nH]c(C)c(-c3ccc(OC)cc3)c2n1`, for which the Potency is 18.4 µM (active) and the cell number change was 16.5%.
For `COc1ccc(NC(=O)CCN2CCCCC2)cc1` the same measures were 18.4 µM (active) and -13.9%.
In the case of `CCC(C(=O)NCc1ccco1)N(C(=O)CNS(=O)(=O)c1ccccc1)c1ccc(F)cc1` (stereo not drawn), the Potency result is “inactive” and the cell number change was -3.04%.
With `Cn1cnnc1Sc1nc2c(c(=O)n(C)c(=O)n2C)n1Cc1ccccc1Cl`, the Potency result is “inactive” and the cell number change came out at 16.5%.
Regarding `COC(=O)[C@@]12CCCCN1[C@H](c1ccc(-c3ccc(OC)cc3)cc1)[C@@H]1C(=O)N(C)C(=O)[C@@H]12`, the Potency result is “inactive”.
As for `Cc1ccc(CNC(=O)CN2C(=O)c3ccccc3S2(=O)=O)cc1`, the Potency result was “inactive” and the cell number change is 20.7%.
For `CCOc1ccc(NC(=S)N2C3CCCC2CC(NC(=O)C2CC2)C3)cc1` (stereo not drawn) the same measures were “inactive” and 11.2%.
For `Cc1ccc(NC(=S)NC(CO)C(O)c2ccc([N+](=O)[O-])cc2)cc1` (stereo not drawn) the same measures were “inactive” and -1.73%.
For `COCCCN(C(=O)c1ccccc1)c1nc(-c2ccc(OC)cc2)cs1` the same measures were 9.2 µM (active) and 5.82%.
For the molecule `CCOC(=O)c1sc(NC(=O)OC)c(C(=O)OC)c1C`, the Potency entry is “inactive” and the cell number change came to 11.2%.
For `CN(c1ccc(C(=O)N2CCCCC2)cc1)S(=O)(=O)c1ccccc1` the same measures were “inactive” and -27%.
For `Cc1ccc(S(=O)(=O)N2CCN(C(=O)CSc3ncn[nH]3)CC2)cc1` the same measures were 16.4 µM (active) and 5.31%.
As for `CC(C(=O)NC1CCCC1)N(C(=O)Cn1nnc(-c2ccc(F)cc2)n1)c1ccccc1F` (stereo not drawn), the Potency result was “inactive” and the cell number change was determined as -1.32%.
For `O=C(NCCN1CCOCC1)c1cccc(S(=O)(=O)N2CCCC2)c1` the same measures were “inactive” and 2.89%.
For `CCn1c2ccc(C)cc2c2nc3cc(C(=O)O)ccc3nc21` the same measures were “inactive” and -5.53%.
Consider `Cc1cc(=O)oc2c(C)c(OCC(=O)N3CC[C@@]4(O)CCCC[C@H]4C3)ccc12`, for which the Potency is 16.4 µM (active) and the cell number change was 2.59%.
On to `CC(C)(C)c1ccc(C(=O)NC(=S)N2CCOCC2)cc1`, for which the cell number change was determined as 8.33% and the outcome is “inactive [at 0.369 µM]”.
For `COCCOC(=O)c1c(NC(=O)COC(=O)c2ccc(C)o2)sc(C(N)=O)c1C`, the Potency entry is “inactive” and the cell number change is -10.2%.
Take `CN(C)c1cccc(C(=O)NCc2ccccc2Cl)c1`: the Potency entry is “inactive”.
As for `COCCOC(=O)c1c(NC(=O)CN(C)c2ccccc2)sc(C(N)=O)c1C`, the Potency entry is “inactive”.
As for `O=C(COc1ccc([N+](=O)[O-])cc1)N1CCc2ccccc2C1`, the Potency entry is “inactive” and the cell number change came to 20%.
Turning to `CCOC(=O)c1ccc(NC(=O)c2nc[nH]c2C(=O)N[C@@H](Cc2ccccc2)C(=O)OC(C)(C)C)cc1`, the Potency was 18.4 µM (active) and the cell number change was -20.1%.
As for `CCCCc1cc(=O)oc2cc(OCC(=O)NC(Cc3c[nH]c4ccc(O)cc34)C(=O)O)ccc12` (stereo not drawn), the Potency entry is “inactive” and the cell number change is -11.2%.
With `COc1ccc(NC(=O)c2oc3ccccc3c2C)cn1`, the Potency entry is “inactive” and the cell number change was determined as 13.5%.
For `Cc1ccc(C(=O)NNC(=O)c2ccc(S(=O)(=O)N3CCOCC3)cc2)cc1` the same measures were “inactive” and 13.5%.
For `O=C(NCCc1ccc(F)cc1)Nc1ccc([N+](=O)[O-])cc1` the same measures were 13 µM (active) and 18.2%.
